{
  "source": "the supplement of paper PMC10849652",
  "note": "Of roughly 7,900 targets only a part is listed; those with a hit were picked by preference. About 0.6% of all pairs of compound and target were hits. Values without a mark were called inactive.",
  "data": [
    {"compound": "c1cn2cc(-c3ccc4cn[nH]c4c3)nc(Nc3ccc(N4CCOCC4)cc3)c2n1 [entospletinib]", "test": "log2 fold change, soluble protein after heating vs DMSO (PISA); higher = thermal stabilisation; K562 cells, 10 uM, 30 min; active = over 0.2 and 3.5 SD of the protein, either way, in both replicates (recomputed)", "summary_of_the_method": "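K562 cells at 2×10^6 cells/mL were treated with 10 μM compound for 30 min. Aliquots were heated for 3 min across 48°C-58°C, pooled, and extracted in PBS with 0.5% NP-40 at 4°C; soluble protein was the supernatant after 21,000xg for 90 min. Soluble protein was quantified by TMTpro 16plex LC-MS/MS with channel sums equalised, and reported as log2 fold change in thermal stability against DMSO controls, with values from duplicates.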", "values": [
      {"target": "CCDC82 (UniProt Q8N4S0)", "log2 fold change": 0.021},
      {"target": "CKS2 (UniProt P33552)", "log2 fold change": 0.04},
      {"target": "CDK2AP2 (UniProt O75956)", "log2 fold change": 0.101},
      {"target": "CASP7 isoform 3 (UniProt P55210)", "sequence (P55210 whole entry, looked up)": "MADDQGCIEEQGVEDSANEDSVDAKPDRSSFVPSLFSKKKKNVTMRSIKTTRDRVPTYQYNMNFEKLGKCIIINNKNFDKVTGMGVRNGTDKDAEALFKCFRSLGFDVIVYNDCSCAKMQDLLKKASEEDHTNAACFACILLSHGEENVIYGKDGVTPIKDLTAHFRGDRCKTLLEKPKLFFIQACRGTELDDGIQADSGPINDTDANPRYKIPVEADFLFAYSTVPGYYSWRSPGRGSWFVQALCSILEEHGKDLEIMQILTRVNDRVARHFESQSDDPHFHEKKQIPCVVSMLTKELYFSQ", "log2 fold change": 0},
      {"target": "CNOT4 isoform 9 (UniProt O95628)", "sequence (O95628 whole entry, looked up)": "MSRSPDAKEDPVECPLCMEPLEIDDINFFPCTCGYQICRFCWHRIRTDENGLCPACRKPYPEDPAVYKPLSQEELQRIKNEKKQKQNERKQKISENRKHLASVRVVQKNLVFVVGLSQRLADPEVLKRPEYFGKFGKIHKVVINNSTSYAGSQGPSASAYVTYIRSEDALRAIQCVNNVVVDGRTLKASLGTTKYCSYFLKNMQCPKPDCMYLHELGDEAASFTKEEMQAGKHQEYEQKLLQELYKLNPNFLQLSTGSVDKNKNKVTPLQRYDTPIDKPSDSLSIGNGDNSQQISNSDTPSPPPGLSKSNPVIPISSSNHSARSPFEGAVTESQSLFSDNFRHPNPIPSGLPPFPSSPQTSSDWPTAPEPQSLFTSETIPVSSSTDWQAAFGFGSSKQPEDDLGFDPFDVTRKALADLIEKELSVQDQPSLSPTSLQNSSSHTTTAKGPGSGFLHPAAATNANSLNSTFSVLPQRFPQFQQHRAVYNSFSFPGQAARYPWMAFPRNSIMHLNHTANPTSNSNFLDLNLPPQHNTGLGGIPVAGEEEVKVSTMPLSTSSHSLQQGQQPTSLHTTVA", "log2 fold change": 0.02},
      {"target": "CLASP2 (UniProt O75122)", "log2 fold change": -0.003},
      {"target": "CCDC167 (UniProt Q9P0B6)", "sequence (Q9P0B6 whole entry, looked up)": "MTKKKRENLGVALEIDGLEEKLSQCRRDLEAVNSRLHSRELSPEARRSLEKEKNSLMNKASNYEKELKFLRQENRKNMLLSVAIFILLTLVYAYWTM", "log2 fold change": 0.034},
      {"target": "CCM2 isoform 2 (UniProt Q9BSQ5)", "log2 fold change": -0.019},
      {"target": "CRLS1 (UniProt Q9UJA2)", "sequence (Q9UJA2 whole entry, looked up)": "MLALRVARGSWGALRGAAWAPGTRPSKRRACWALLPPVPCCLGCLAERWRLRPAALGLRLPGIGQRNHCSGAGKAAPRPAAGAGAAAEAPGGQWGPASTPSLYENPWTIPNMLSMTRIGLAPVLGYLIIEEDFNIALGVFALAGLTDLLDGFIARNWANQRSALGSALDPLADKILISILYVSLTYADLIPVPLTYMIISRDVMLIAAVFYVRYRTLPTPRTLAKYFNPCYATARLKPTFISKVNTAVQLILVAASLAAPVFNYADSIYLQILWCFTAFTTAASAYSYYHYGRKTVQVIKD", "log2 fold change": -0.036},
      {"target": "CFAP47 (UniProt Q6ZTR5)", "log2 fold change": -0.052},
      {"target": "CFAP58 (UniProt Q5T655)", "log2 fold change": "-1.11 (active)"},
      {"target": "CLN3 (UniProt Q13286)", "sequence (Q13286 whole entry, looked up)": "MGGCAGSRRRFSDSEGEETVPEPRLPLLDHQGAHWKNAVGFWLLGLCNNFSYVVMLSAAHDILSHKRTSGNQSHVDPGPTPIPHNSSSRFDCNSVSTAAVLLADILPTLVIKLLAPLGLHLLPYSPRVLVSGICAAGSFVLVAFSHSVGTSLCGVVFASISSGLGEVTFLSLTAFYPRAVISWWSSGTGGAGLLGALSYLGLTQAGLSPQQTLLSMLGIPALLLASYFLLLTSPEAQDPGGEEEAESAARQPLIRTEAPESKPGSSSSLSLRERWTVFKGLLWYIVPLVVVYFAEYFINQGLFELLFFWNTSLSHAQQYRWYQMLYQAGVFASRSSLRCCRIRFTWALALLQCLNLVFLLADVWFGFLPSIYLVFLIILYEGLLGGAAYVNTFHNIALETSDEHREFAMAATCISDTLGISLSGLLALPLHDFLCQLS", "log2 fold change": 0.065},
      {"target": "CEMIP2 (UniProt Q9UHN6)", "sequence (Q9UHN6 whole entry, looked up)": "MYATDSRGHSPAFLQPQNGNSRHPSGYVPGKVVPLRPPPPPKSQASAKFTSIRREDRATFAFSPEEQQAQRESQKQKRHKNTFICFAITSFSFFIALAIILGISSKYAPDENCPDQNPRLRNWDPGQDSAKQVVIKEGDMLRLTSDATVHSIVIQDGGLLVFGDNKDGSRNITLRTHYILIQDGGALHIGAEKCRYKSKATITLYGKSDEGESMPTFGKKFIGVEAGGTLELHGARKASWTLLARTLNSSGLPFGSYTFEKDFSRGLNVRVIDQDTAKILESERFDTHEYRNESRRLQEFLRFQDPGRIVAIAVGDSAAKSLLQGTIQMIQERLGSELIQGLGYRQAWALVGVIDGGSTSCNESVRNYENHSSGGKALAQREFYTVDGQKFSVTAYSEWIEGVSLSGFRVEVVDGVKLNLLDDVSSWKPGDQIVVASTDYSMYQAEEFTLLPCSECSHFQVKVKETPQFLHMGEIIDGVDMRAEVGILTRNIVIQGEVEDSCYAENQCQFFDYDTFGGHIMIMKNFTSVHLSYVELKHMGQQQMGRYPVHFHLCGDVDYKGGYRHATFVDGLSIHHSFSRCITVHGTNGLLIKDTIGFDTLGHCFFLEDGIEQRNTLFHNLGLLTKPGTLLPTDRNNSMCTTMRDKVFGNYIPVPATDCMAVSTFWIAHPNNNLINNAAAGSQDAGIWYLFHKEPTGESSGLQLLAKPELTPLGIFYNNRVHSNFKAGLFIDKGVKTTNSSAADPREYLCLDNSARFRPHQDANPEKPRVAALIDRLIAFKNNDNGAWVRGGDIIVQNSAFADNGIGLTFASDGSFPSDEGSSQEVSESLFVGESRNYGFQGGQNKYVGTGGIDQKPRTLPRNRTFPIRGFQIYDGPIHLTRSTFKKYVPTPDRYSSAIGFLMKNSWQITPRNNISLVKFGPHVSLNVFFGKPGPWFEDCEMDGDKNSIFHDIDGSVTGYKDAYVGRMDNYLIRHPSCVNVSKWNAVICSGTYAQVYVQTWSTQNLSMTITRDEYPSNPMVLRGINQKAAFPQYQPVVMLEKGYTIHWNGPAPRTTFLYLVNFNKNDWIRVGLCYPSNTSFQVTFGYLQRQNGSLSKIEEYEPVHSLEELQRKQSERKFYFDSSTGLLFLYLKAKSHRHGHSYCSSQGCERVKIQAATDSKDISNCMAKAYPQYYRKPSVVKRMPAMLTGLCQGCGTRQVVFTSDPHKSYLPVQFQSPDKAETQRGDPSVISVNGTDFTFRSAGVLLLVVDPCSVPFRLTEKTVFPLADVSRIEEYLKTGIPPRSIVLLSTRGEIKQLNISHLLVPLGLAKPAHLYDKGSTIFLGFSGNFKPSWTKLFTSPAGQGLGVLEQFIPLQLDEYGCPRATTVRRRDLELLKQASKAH", "log2 fold change": 0.04},
      {"target": "CS (UniProt F8VU34)", "log2 fold change": 0.063},
      {"target": "CCDC57 (UniProt Q2TAC2)", "log2 fold change": -0.044},
      {"target": "CLCN5 isoform 2 (UniProt P51795)", "sequence (P51795 whole entry, looked up)": "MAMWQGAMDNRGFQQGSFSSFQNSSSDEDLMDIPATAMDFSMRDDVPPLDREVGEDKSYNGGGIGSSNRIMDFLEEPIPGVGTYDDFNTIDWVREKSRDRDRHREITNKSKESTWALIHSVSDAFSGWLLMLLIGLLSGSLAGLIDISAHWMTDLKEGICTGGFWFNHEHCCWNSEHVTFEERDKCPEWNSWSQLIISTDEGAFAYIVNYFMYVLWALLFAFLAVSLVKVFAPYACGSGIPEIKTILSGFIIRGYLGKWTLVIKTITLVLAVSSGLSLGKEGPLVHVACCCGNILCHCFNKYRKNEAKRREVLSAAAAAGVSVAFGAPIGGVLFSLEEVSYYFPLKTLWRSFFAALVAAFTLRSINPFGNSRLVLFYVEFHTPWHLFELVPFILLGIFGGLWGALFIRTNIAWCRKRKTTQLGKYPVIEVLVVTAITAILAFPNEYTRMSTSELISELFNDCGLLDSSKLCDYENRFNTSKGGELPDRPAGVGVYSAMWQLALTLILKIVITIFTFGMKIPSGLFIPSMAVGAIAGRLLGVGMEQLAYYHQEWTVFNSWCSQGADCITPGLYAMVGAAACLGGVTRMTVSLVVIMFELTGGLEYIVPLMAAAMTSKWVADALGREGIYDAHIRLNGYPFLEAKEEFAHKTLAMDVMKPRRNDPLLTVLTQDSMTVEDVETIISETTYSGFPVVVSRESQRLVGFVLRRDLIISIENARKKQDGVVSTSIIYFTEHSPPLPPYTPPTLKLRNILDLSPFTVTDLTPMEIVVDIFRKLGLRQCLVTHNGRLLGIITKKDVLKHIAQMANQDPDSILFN", "log2 fold change": -0.014},
      {"target": "C6orf120 (UniProt Q7Z4R8)", "sequence (Q7Z4R8 whole entry, looked up)": "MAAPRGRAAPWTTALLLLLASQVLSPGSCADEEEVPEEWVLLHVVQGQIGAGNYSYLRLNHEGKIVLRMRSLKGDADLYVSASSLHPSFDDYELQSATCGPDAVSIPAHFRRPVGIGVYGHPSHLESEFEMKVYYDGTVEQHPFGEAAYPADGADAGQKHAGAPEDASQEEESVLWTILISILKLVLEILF", "log2 fold change": -0.013},
      {"target": "CEBPZOS (UniProt A8MTT3)", "log2 fold change": 0.203},
      {"target": "COMMD1 (UniProt Q8N668)", "sequence (Q8N668 whole entry, looked up)": "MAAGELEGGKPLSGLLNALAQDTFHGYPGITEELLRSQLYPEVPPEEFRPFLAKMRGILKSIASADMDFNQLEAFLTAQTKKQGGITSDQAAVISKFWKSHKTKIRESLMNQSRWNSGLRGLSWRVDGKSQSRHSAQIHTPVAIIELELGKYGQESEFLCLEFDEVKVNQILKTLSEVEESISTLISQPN", "log2 fold change": -0.013},
      {"target": "CCND3 (UniProt P30281)", "log2 fold change": -0.154},
      {"target": "CLINT1 (UniProt Q14677)", "sequence (Q14677 whole entry, looked up)": "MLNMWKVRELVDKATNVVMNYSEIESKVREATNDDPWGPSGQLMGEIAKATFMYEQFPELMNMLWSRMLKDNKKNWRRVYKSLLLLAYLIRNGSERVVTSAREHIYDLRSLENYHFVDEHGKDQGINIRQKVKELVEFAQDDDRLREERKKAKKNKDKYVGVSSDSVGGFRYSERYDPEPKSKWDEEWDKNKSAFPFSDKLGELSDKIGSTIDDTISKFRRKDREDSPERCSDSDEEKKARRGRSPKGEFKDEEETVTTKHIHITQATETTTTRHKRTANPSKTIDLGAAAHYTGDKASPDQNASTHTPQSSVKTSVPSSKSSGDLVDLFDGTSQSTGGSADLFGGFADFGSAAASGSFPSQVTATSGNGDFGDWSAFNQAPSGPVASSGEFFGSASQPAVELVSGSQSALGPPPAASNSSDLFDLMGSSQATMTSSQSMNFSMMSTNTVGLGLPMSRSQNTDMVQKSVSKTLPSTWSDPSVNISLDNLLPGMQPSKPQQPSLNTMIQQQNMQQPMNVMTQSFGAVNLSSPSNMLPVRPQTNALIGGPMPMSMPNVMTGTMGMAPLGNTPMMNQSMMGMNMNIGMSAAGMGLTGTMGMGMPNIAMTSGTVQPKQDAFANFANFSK", "log2 fold change": 0.16}
    ]}
  ]
}
